Bioassay records as filed in PubChem.
HADH2 inhib – qHTS Assay for Inhibitors of HADH2 (Hydroxyacyl-Coenzyme A Dehydrogenase, Type II) | recombinant HADH2, NADH fluorescence, beta-hydroxybutyryl-CoA | Potency, µM (doses to about 57.1 µM), without a hit: at the top dose activity change, negative = inhibition, most hits filed as inhibitors | hit rate 3.4% among 73,000; further: potency means the concentration at half of the fitted maximal effect; on the % scale 0 is the no-effect control and ±100 the full control effect; nearly all actives have a fitted effect of over 60% in size
Target sequence (Q99714 whole entry, looked up, one chain of several): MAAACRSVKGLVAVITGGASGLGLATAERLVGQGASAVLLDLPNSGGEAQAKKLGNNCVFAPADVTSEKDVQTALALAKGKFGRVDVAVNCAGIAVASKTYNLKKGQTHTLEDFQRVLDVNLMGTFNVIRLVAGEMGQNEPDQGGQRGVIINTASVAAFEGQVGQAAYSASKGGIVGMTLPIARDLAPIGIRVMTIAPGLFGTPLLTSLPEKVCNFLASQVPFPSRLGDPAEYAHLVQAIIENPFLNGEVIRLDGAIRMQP
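His-tagged recombinant enzyme from E. coli, 20 nM, preincubated 15 min RT with compound; reaction started with 1 mM NAD+ and 90 uM beta-hydroxybutyryl-CoA in 100 mM Tris-HCl pH 9.0. NADH fluorescence (ex 360/em 450) read over 4 min; last-minus-first difference.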
4MU fluor – qHTS Assay for Spectroscopic Profiling in 4-MU Spectral Region. compound autofluorescence, 340/450 nm, 4-MU equivalents; hits give high values. hit rate 11% among 59,000. max dye-equivalent concentration, M; in the data active means max dye-equivalent concentration above about 10 nM; inconclusive means mostly about 1.1 nM to 9.6 nM
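Intrinsic fluorescence at 340/450 nm (ex/em) was read after 15 min at room temperature in pH 8.0, 100 mM Tris. Each compound concentration expressed as 4-MU-equivalent concentration from a six-point 4-MU standard series on each plate.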
A350 fluor – qHTS Assay for Spectroscopic Profiling in A350 Spectral Region | Compound autofluorescence, 340/450 nm, Alexa 350 dye-equivalents; hits give high values | max dye-equivalent concentration, M | hit rate 11% among 59,000; in the data active means max dye-equivalent concentration above about 10 nM; inconclusive means mostly about 1.1 nM to 9.6 nM
AID923 – qHTS Assay for Allosteric/Competitive Inhibitors of Caspase-1: Spectroscopic Profiling in AFC Spectral Region. hit rate 1.1% among 75,000. compound fluorescence, AFC spectral region (405/520 nm). AID 923, 2007. Potency, µM (top dose mostly 57.5 µM), for inactives: top-dose fluorescence increase, usual class: activators; further: potency means the concentration at half of the fitted maximal effect; 0% is about no effect
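Titrations up to 57 uM read every 20 sec for 3 min (405/520 nm) with 50 nM caspase 1 and 5 uM Ac-WEHD-AFC, pH 7.5 HEPES buffer. Fluorescence-vs-time intercept gave baseline, scaled against on-plate AFC standard.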
GBA mod – Glucocerebrosidase. purified enzyme, resorufin glucoside fluorescence (screen aimed at inhibitors), 20 min. Potency, µM. hit rate 1.1% among 48,000; in the data active means potency below about 15 µM; inconclusive means mostly about 16 µM to 33 µM;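 further: potency means the concentration at half of the fitted maximal effect; the screen sought inhibitors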
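Wild-type enzyme at 0.2 nM final in 50mM citric acid/KH2PO4, 10mM sodium taurocholate, 0.01% tween-20, pH 5.9, with resorufin beta-D-glucopyranoside at 30 uM final. Compounds titrated, 20 min at RT, red fluorescence read; AC50 from titration.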
HSD17B inh – qHTS Assay for Inhibitors of HSD17B4, hydroxysteroid (17-beta) dehydrogenase 4. recombinant HSD17B10, NADH fluorescence kinetic. Potency, µM (top dose mostly 57.1 µM), without a hit: at the top dose activity change, negative = inhibition, most hits filed as inhibitors. hit rate 7.6% among 75,000. AID 893, 2007. 3-hydroxyacyl-CoA dehydrogenase type-2 (Homo sapiens), Q99714;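 further: the protocol describes HADH2 (HSD17B10) and not the HSD17B4 of the title; potency means the concentration at half of the fitted maximal effect; on the % scale 0 is the no-effect control and ±100 the full control effect; nearly all actives have a fitted effect of over 70% in size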
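20 nM HADH2, pH 9.0 Tris/Tween; cpd preinc 15 min RT; start w/ 1 mM NAD+ + 90 uM b-hydroxybutyryl-CoA; kinetic fluor ex360/em450 q30s x 4 min; delta last-first.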
Starred values were filed as active, the others as inactive; ! = not confirmed by another sample; [ ] = dose if it differs, or a comment. Sampled rows, rich in hits. Any-hit rate of the full collection: about 13%. Unless noted, the call rests on the fitted dose curve; in most records, active means well fitted curve in the direction sought with a large enough effect; inconclusive means small, poorly fitted or top-dose-only effect, or another doubt; inactive means no such curve, though single readings can be large; an effect the other way counts as inactive or inconclusive.

Results for COc1ccc2oc(=O)c(C(=O)N3CCN(C45CC6CC(CC(C6)C4)C5)CC3)cc2c1 ?
HADH2 inhib: -2%; 4MU fluor: 3.4e-08M*; A350 fluor: 3.1e-08M*; AID923: 15%; GBA mod: >77; HSD17B inh: -13%

How did COC(=O)N1CCC2(CCN(C(=O)Nc3ccc(OC)cc3)CC2)CC1 do in these assays?
HADH2 inhib: 4%; 4MU fluor: inactive; A350 fluor: inactive; AID923: -1%; HSD17B inh: 5%

Results for O=C1C(=O)N(CCCn2ccnc2)C(c2cccnc2)/C1=C(/O)c1ccc(Br)cc1 (centres undefined) ?
HADH2 inhib: 8%; AID923: 1%; HSD17B inh: 2%

Results for Nc1c(Cl)cc(Cl)cc1Cl ?
HADH2 inhib: -4%; AID923: 6%; HSD17B inh: 7%

What do the screens show for `O=C(Nc1cccc(C(F)(F)F)c1)c1ccco1`?
HADH2 inhib: -4%; 4MU fluor: inactive; A350 fluor: inactive; AID923: -1%; GBA mod: >77; HSD17B inh: -11%

Results for Nc1ccccc1SCC(=O)N1CCc2ccccc21 ?
HADH2 inhib: 1%; 4MU fluor: inactive; A350 fluor: inactive; AID923: 1%; GBA mod: >77; HSD17B inh: -11%

How did O=C(NCCN1CCCC1)c1ccc2c(=O)n(CCc3ccccc3)c(=O)[nH]c2c1 do in these assays?
HADH2 inhib: 23%; 4MU fluor: 2.5e-08M*; A350 fluor: 2.4e-08M*; AID923: 3%; GBA mod: >77; HSD17B inh: 16µM*

Results for Brc1ccc2nc3c(n2c1)CCCC3 ?
HADH2 inhib: 2%; AID923: -1%; HSD17B inh: -2%

How did Cc1cccc(N2CSC3=C(C#N)C(c4ccc(C)o4)CC(=O)N3C2)c1 (centres undefined) do in these assays?
HADH2 inhib: 3.2µM*; 4MU fluor: inconclusive; A350 fluor: inconclusive; AID923: 1%; GBA mod: 15*; HSD17B inh: 10µM*

How did Cc1cc(NC(=O)CN2CCCC2c2nc3ccccc3s2)no1 (centres undefined) do in these assays?
HADH2 inhib: -11%; 4MU fluor: inactive; A350 fluor: inactive; AID923: 0%; GBA mod: >77; HSD17B inh: -5%

What do the screens show for `CC1CCCN(c2nc3ccccc3nc2C(C#N)S(=O)(=O)c2ccccc2)C1` (centres undefined)?
HADH2 inhib: inconclusive; AID923: 13%; HSD17B inh: -25%

What do the screens show for `COc1ccc2oc(=O)c(C(=O)N3CCN(c4ccccc4)CC3)cc2c1`?
HADH2 inhib: -2%; 4MU fluor: 3.1e-08M*; A350 fluor: 3.8e-08M*; AID923: 3%; GBA mod: >77; HSD17B inh: 0%

How did Nc1cc(S(N)(=O)=O)ccc1SSc1ccc(S(N)(=O)=O)cc1N do in these assays?
HADH2 inhib: inconclusive; 4MU fluor: inactive; A350 fluor: inactive; AID923: -2%[11.5 µM]; HSD17B inh: inconclusive

What do the screens show for `O=C(O)CSCCc1ccccc1`?
HADH2 inhib: -10%[11.4 µM]; 4MU fluor: inactive; A350 fluor: inactive; AID923: 0%[11.5 µM]; HSD17B inh: 4%[11.4 µM]

How did Cc1noc(C)c1C(=O)N1CCC2(CC1)CCN(c1ncccn1)CC2 do in these assays?
HADH2 inhib: 15%; 4MU fluor: inactive; A350 fluor: inactive; AID923: 0%; HSD17B inh: -2%

Results for Cc1ccc2c(c1)c1c3n2CCN[C@H]3CCC1 ?
HADH2 inhib: -17%; 4MU fluor: inactive; A350 fluor: inactive; AID923: -2%; HSD17B inh: 25µM*

What do the screens show for `CC(=O)NC12CC3CC(C1)CC(C(=O)OCC(=O)Nc1ncc(Cl)cc1Cl)(C3)C2`?
HADH2 inhib: 5%; 4MU fluor: inactive; A350 fluor: inconclusive; AID923: 3%; GBA mod: >77; HSD17B inh: -17%

What do the screens show for `COc1ccc(S(=O)(=O)C(C#N)c2nc3ccccc3nc2N2CCC(C)CC2)cc1` (centres undefined)?
HADH2 inhib: -6%; 4MU fluor: 2.3e-08M*; A350 fluor: 2.7e-08M*; AID923: 16%; GBA mod: inconclusive; HSD17B inh: -14%

How did Nc1nc2n(n1)C(c1ccc(F)cc1)CC(c1ccc(F)cc1)N2 (centres undefined) do in these assays?
4MU fluor: 9.1e-08M*; A350 fluor: 1.2e-07M*

How did CCN(CC)c1cc(C)c2cc(NC(=O)CNC(C)=O)ccc2n1 do in these assays?
HADH2 inhib: 116%; 4MU fluor: 1.5e-06M*; A350 fluor: 1.4e-06M*; AID923: 1%; GBA mod: >77; HSD17B inh: 25µM*

What do the screens show for `COc1ccc(-c2c(C(F)(F)F)oc3c(CN4CCN(C)CC4)c(O)ccc3c2=O)cc1`?
HADH2 inhib: -4%; 4MU fluor: inconclusive; A350 fluor: 1.1e-08M*; AID923: 4%; HSD17B inh: -1%

How did Cc1cc(C(=O)NCc2cc(C)n(C)n2)sc1-c1ccccc1 do in these assays?
HADH2 inhib: inconclusive; 4MU fluor: inactive; A350 fluor: inactive; AID923: -1%; HSD17B inh: 25µM*

What do the screens show for `COc1ccc(OC)c(C2CC(=O)N3CN(c4ccccc4)CSC3=C2C#N)c1` (centres undefined)?
HADH2 inhib: inconclusive; AID923: 3%; HSD17B inh: inconclusive

What do the screens show for `CC(C)CO/N=C1/[C@H]2O[C@@H]2[C@@H](O)[C@H]2[C@H]1CCn1c(=O)n(C)c(=O)n12`?
HADH2 inhib: -6%[11.4 µM]; AID923: 1%[11.5 µM]; HSD17B inh: 1%[11.4 µM]

How did COc1ccc(N2CCN(C(=O)CSc3nnc4n3C(C)(C)Cc3ccccc3-4)CC2)cc1 do in these assays?
HADH2 inhib: -7%; 4MU fluor: inconclusive; A350 fluor: 1.4e-08M*; AID923: 1%; GBA mod: >77; HSD17B inh: 2%

How did CN(C)C(=O)CSc1nnc(-c2cccnc2)n1-c1ccccc1 do in these assays?
HADH2 inhib: 0%; AID923: -1%; HSD17B inh: 0%

How did COc1cc2cc(C(c3nnnn3C3CCCCC3)N(C)C3CCCCC3)c(=O)[nH]c2cc1OC (centres undefined) do in these assays?
HADH2 inhib: -28%; 4MU fluor: 4.8e-08M*; A350 fluor: 4.2e-08M*; AID923: 2%; GBA mod: inactive; HSD17B inh: -29%

What do the screens show for `C[C@@H](C(=O)O)c1ccc(C(=O)c2ccccc2)s1`?
HADH2 inhib: -14%[25.6 µM]; 4MU fluor: inactive; A350 fluor: inactive; AID923: -3%[25.7 µM]; HSD17B inh: -8%[25.6 µM]
